High-throughput results as filed in PubChem BioAssay.
Only some compounds are listed: those with a hit (about 3% of all), similar ones and a draw of the others.
Peg3 promoter – inhibitors of Peg3 promoter | HeLa PEG-Prom luciferase reporter, luminescence, overnight | inhibition, % at 20 µM | 360,000 tested, 1.7% active | AID 588405;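 active means inhibition of at least 50% at 20 µM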
TRPM1 prom inh – reduces MITF-dependent TRPM1 promoter luciferase signal | SK-MEL-5 TRPM1 promoter luciferase, 24 h | inhibition, % at 12.5 µM | 330,000 tested, 0.83% active | AID 488899;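 active means mean inhibition across replicates of 60% or more, whatever share of single replicates reaches that level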
ABHD5-PLIN5 inh – ABHD5-PLIN5 protein interaction inhibition; Q00G26+Q8WTS1; Split G. princeps luciferase complementation, luminescence, 4 h; inhibition, % at 4 µM; 360,000 tested, 0.78% active; AID 602281;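 active means inhibition above the mean inhibition across every tested compound plus 3 SD, cut at about 22% in these data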
Target sequence (Q00G26 whole entry, looked up): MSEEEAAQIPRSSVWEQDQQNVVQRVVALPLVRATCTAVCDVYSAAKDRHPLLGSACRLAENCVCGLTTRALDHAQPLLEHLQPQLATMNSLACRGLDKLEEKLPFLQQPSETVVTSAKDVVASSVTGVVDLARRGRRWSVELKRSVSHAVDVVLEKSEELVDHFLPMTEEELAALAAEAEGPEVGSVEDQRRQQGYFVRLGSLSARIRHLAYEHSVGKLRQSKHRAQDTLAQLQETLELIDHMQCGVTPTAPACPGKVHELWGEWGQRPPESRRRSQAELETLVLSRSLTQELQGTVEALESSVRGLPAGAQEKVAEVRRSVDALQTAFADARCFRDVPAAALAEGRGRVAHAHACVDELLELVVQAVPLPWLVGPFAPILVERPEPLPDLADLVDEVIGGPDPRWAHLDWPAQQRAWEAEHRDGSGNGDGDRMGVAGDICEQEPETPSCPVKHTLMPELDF
Target sequence (Q8WTS1 whole entry, looked up): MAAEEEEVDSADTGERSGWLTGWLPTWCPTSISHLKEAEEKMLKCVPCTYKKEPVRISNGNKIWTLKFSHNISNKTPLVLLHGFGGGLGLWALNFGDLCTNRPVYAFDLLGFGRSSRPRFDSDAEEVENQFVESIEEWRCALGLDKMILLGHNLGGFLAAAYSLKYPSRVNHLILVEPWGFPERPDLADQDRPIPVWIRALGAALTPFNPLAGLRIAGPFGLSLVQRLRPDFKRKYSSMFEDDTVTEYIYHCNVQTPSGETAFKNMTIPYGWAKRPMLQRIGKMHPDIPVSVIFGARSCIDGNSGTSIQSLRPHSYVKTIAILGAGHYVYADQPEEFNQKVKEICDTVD
HIF-2a inh – HIF-2a inhibition; 786-0 RCC cells HIF-2a reporter, luciferase luminescence, overnight; inhibition, % at 18.8 µM; 360,000 tested, 0.72% active; AID 624352;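 active means inhibition of the luminescence signal of 40% or more relative to plate controls, in a single-dose primary screen at 18.75 µM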
CF NFkB inh – inhibitors of cystic fibrosis induced NF-kB | KKLEB NF-kB-GFP reporter, PAF-induced, GFP fluorescence overnight | inhibition, % at 5 µM | 360,000 tested, 0.86% active | AID 588850;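 active means at least 50% inhibition at 5 µM, scaled per plate between neutral and stimulator controls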;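 further: PAF is a Pseudomonas aeruginosa culture filtrate used as stimulus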
KKLEB cytotox – counter-screen for CF NF-kB inhibitors: cytotoxicity; KKLEB CF airway cells viability, ATPlite luminescence, overnight; stronger effect = lower value; cells stimulated with P. aeruginosa culture filtrate; activity change (cytotoxicity), % at 5 µM; 360,000 tested, 0.36% active;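 active means corrected activity change at or below -50% at 5 µM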
Numbers stand for hits; – = inactive; · = no result shown; ! = a repeat was not active.

SMILES	Peg3 promoter	TRPM1 prom inh	ABHD5-PLIN5 inh	HIF-2a inh	CF NFkB inh	KKLEB cytotox
O=C(Nc1ccc(S(=O)(=O)N2CCOCC2)cc1)c1cc(-c2cc(Cl)ccc2O)n[nH]1	86.0	–	–	–	–	–
Cn1nc(C(=O)OCC(=O)Nc2ccc(SC(F)F)cc2)c2ccccc2c1=O	–	–	–	–	–	–
O=C(Nc1ccc2ccccc2n1)c1ccccc1Cl	–	–	–	–	–	–
COc1cc(/C=C/C(=O)NC(C)(C)C)ccc1OCc1ccccc1	–	–	–	–	–	–
COC(=O)CN1C(=O)S/C(=C/c2ccc(N3CCCCC3)o2)C1=O	–	–	27.3	–	–	–
COc1ccc([C@H]2CC(=O)C=C(c3cccc(OC)c3OC)C2)cc1OC	–	–	–	–	–	–
CC1=C(C(=O)N(C)C)CC(CC(=O)NC2CCCCC2)C(=O)N1CCCN1CCCC1=O (stereo unspecified)	60.4	·	–	–	–	–
O=C(Nc1ccc(Cl)cc1)Nc1nnc(-c2ccncc2)s1	64	–	–	–	84	-89
Cc1cc(=O)[nH]c(NN=C2C3CC4CC(C3)CC2C4)n1	–	–	–	–	–	–
COc1cc(/C=C/C(=O)N2CCCN(C(=O)/C=C/c3cc(OC)c(OC)c(OC)c3)CC2)cc(OC)c1OC	–	–	–	–	–	–
O=C(c1ccc(Cl)cc1Cl)N1CCOCC1	–	–	–	–	–	–
Cc1ccccc1C(=O)N1CCC(C(=O)OCc2ccccc2Cl)CC1	–	–	–	–	–	–
CC(C)(C)c1cc[n+](C2=C([O-])c3ccccc3C(=O)/C2=N\S(=O)(=O)c2cccs2)cc1	57	·	–	–	75	–
CC(O)(c1ccc(F)c(F)c1)c1nc(/C=C/c2ccc(C(F)(F)F)cc2)cs1 (stereo unspecified)	–	·	–	–	–	–
CCOC(=O)c1ccc(NC2=CC(=O)C(=O)c3ccccc32)cc1	116	75	–	–	89	-72
O=C(Nc1ccc(S(=O)(=O)NC2=NCCCCC2)cc1)c1ccc(Cl)c([N+](=O)[O-])c1	–	–	–	–	–	–
COc1ccc2cc(C)c3nnc(SCC(=O)Nc4nc(-c5ccc(F)cc5)cs4)n3c2c1	66	–	–	–	–	–
CCCNC(=O)c1cc2c(c(-c3cccc(-c4ccc(F)cc4)c3)n1)[C@H](CCO)N(S(=O)C(C)(C)C)C2 (stereo partly specified)	51	·	–	–	–	–
CC(C)C(=O)N1CCN(c2ccc(NC(=O)COc3ccccc3[N+](=O)[O-])cc2)CC1	91	–	–	–	–	–
C#CCN(C[C@@H]1[C@@H](OC(=O)NCc2ccccc2F)[C@@H](OC(=O)NCc2ccccc2F)CN(C(=O)OC(C)C)N1C(=O)OC(C)C)S(=O)(=O)c1ccc(C)cc1	–	·	–	–	–	–
CCc1nn(CC(=O)NCCN2CCOCC2)c(=O)c2cc3c(OC)cccc3n12	–	–	–	–	–	–
COc1ccc2cc(CN(CCc3ccccc3)Cc3nnnn3Cc3ccco3)c(=O)[nH]c2c1	–	–	22.1	–	–	–
CCOc1cccc2c1OC(c1cc(OC)c(OC)c(OC)c1)N1N=C(c3ccc(C)o3)CC21 (stereo unspecified)	–	–	25	–	–	–
NC(=O)C1CCN(CC(O)COCc2ccccc2Cl)CC1 (stereo unspecified)	–	–	–	–	–	–
CCCCCCCCCCCCCCCC[n+]1ccccc1	97	82	–	93	62	-50!
SMILES	Peg3 promoter	TRPM1 prom inh	ABHD5-PLIN5 inh	HIF-2a inh	CF NFkB inh	KKLEB cytotox
COc1ccc(C(=O)Nc2ccccc2C(=O)N/N=C/c2ccncc2)cc1OC	–	–	–	–	–	-60
COc1cc(/C=C/C(=O)OCC(=O)N2CCCC2)ccc1OCC#N	–	–	–	–	–	–
Cc1cc(C)c(C)c(S(=O)(=O)N2CCN(C(=O)c3ccccn3)CC2)c1C	–	–	–	–	–	–
COc1cc(/C=C2\SC(N)=NC2=O)cc(Cl)c1O	–	–	–	–	–	–
Cn1nnnc1SCc1cccc2ccccc12	–	–	–	–	–	–
O=C1C=C(Nc2ccc(O)cc2)C(=O)c2ccccc21	–	–	–	–	–	–
CC1C=CC=CC=CC=CC=CC=CC=CC(OC2OC(C)C(O)C(N)C2O)CC2OC(O)(CC(O)CC(O)C(O)CCC(O)CC(O)CC(=O)OC(C)C(C)C1O)CC(O)C2C(=O)O (stereo unspecified)	–	–	–	–	55	–
CCCc1nc2oc3c(NCC4CCCO4)ncnc3c2c2c1COC(C)(C)C2 (stereo unspecified)	–	–	–	–	–	–
O=C1CC(Sc2nnc(-c3ccccc3)o2)C(=O)N1c1ccccc1 (stereo unspecified)	–	–	–	–	–	–
CCn1c(=N)c(C(=O)NC)cc2c(=O)n3cccc(C)c3nc21	–	–	–	–	–	–
CC1(C)Oc2ccc(C#N)cc2[C@@H](N2CCCC2=O)[C@@H]1O	–	–	–	–	–	–
O=C(Nc1cccc(C(F)(F)F)c1)c1ccc2sc([C@@H]3O[C@H](CO)[C@H](O)[C@H](O)[C@H]3O)nc2c1	–	·	–	–	–	–
Cc1ccc(S(=O)(=O)/N=C2\C=C(NS(=O)(=O)c3ccccc3)C(=O)c3ccccc32)cc1	–	–	–	–	73	–
O=C(NCCc1ccccc1)c1cc(-c2ccccc2)c(N2CCOCC2)s1	–	–	–	–	–	–
CCOc1ccc(/C=N/NS(=O)(=O)c2ccc(C)cc2)cc1OC	–	–	–	–	–	–
[O-][N+]1=c2ccc(Nc3ccccc3)cc2=NC12CCCCC2	104	61	–	–	85	–
COc1cc2c3c(cccc3c1)C(=O)N(CCN1CCCC1)C2=O	102	·	–	–	–	–
COc1ccc2[nH]c3c(c2c1)CCN1C(=O)C(CC(=O)NC/C=C(\C)CCC=C(C)C)C[C@H](C(=O)N2CCOCC2)[C@@]31CCC1CCCC1 (stereo partly specified)	59	–	–	–	–	–
COC(=O)C1=C(C)N(CCC2=CCCCC2)C(=O)C1	–	–	–	–	–	–
Cc1ccc(/C=N/Nc2ccc3ccccc3n2)o1	–	–	–	–	–	–
CCOC(=O)c1c(NC(=O)COc2ccccc2OCC)sc2c1CC(C)(C)NC2(C)C	106.5	84.4	–	–	–	–
Cc1ccc(NC2=CC(=O)C(=O)c3ccccc32)cc1	–	95	–	–	59	–
CC(C)(C)OC(=O)NCCCCCNC(=O)c1[nH]cnc1C(=O)N[C@@H](Cc1ccccc1)C(=O)OCc1ccccc1	59	–	–	–	–	–
O=C(Cn1nnc(-c2ccccc2)c1COc1ccc2ccccc2c1)NCC1CC1	–	·	–	–	–	–
COc1cc(/C=N/NS(=O)(=O)c2ccc(C)cc2)ccc1OCc1ccc(C(=O)O)cc1	–	72	–	–	–	–
